This is one part of a sample in which hits are shown more often than they occur.
Pf Dd2 growth – qHTS Primary assay for Inhibitors of Plasmodium falciparum Dd2 growth in vitro; P. falciparum Dd2 growth, SYBR Green, 72 h; Potency, µM (titrated, usually from 28.9 µM), for inactives: at the highest dose activity, negative = inhibition, hits mostly inhibitors; 120,000 tested, 4.3% active; active = well fitted inhibition curve with a large enough effect;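 note: plate controls were DMSO vehicle for no effect and reference drug for full effect; nearly all actives have a fitted effect of over 65% in size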
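Infected erythrocytes (Dd2, 0.3% parasitemia, 2.5% hematocrit final) are added to compound in RPMI-1640/Albumax II medium, grown 72 h at 37C in low oxygen, then lysed with saponin/Triton-X containing SYBR Green and read by fluorescence.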
* = called active by the depositor; i = inactive; ! = not active in a repeat; [ ] = another dose, or the depositor's remark. Potency is the fitted concentration of half-maximal effect.

SMILES	Pf Dd2 growth
O=C(Nc1ccc(F)cc1)c1cc(-c2ccc[nH]2)n[nH]1	i
COc1ccc(C(=O)NC[C@@H]2C=C(C)[C@H](CC(=O)O)C[C@H]2C(C)C)cc1	-5%[44.1 µM]
O=C(C1CN(c2cccc(Cl)c2)C(=O)N1)N1CCCC1 (stereo not drawn)	12%[44.1 µM]
COc1ccc(-c2noc([C@@H]3CCCN3C3CCCCC3)n2)cn1	i
COc1ccc(CNC(=O)C[C@@H]2c3nc(NC(=O)c4c(F)cccc4F)sc3C[C@@H]3[C@](C)(CO)[C@H](O)CC[C@]32C)cc1	7.9µM*
N[C@H]1CN(C(=O)c2ccccc2Oc2ccccc2)C[C@@H]1C1CC1	6.3µM*
CC(c1cccs1)N(C)Cc1cccc(C(F)(F)F)c1 (stereo not drawn)	16%[44.1 µM]
Cn1nccc1CN1CC2(C1)NC(=O)c1ccccc1O2	-17%[44.1 µM]
NC(=O)c1cccc(CN2CCC3(Cc4ccccc4N(C(=O)C4CCCC4)C3)C2)c1 (stereo not drawn)	-23%
O=C(Nc1ccccc1)c1cnc2n1CCN(Cc1cccc(O)c1)CC2	-19%[44.1 µM]
COc1ccc(-c2cnc3n[nH]c(-c4ccc(OC)c(F)c4)c3n2)cn1	i
CN(C)c1ccc(C(=O)N2CCN(S(C)(=O)=O)[C@H](C(=O)N[C@@H](CC3CCCCC3)C(N)=O)C2)cc1	i
NCc1cccc(-c2cncnc2)c1	6%[44.1 µM]
CNC(=O)[C@@H](Cc1ccccc1)N1CCC[C@H]1C(=O)N1CCOCC1	-8%[44.1 µM]
Cc1ccc(C2=NC3(CCN(C(=O)c4ccncc4)CC3)ON2)cc1	-24%
Cc1cccc(C(=O)N2C(C(=O)NCc3ccccc3)COC23CCC(C)CC3)c1 (stereo not drawn)	i
COCC(=O)NC[C@@H]1C=C(C)[C@H](Cc2nc3ccc(C(=O)OC)cc3[nH]2)C[C@H]1C(C)C	11µM*
O=C(Cc1ccccc1)N1CCC2(Cc3ccccc3NC2=O)C1 (stereo not drawn)	i
Cc1ccc(CN(C)C(=O)CC(c2ccccc2)c2ccc3c(c2)OCO3)o1 (stereo not drawn)	i
CCOC(=O)CSc1nc2c([nH]c3ccccc32)c(=O)n1-c1ccc(OC)cc1	-3%
Cn1cc(CN2CCC(C3CCN(S(C)(=O)=O)CC3)C2)c2ccccc21 (stereo not drawn)	3.5µM*
Cc1noc(C)c1[S+](=O)([O-])N1CCC(c2nn(C)c(=O)[nH]2)CC1	6%
CC(C)c1ccc(CC(=O)N2CCCc3ncc(C(=O)NCCc4ccccc4)cc32)cc1	i
CCOC(=O)c1cccnc1N1C[C@H]2OC(=O)N(Cc3ccccn3)[C@H]2C1	-18%
COc1ccccc1CC(=O)N1CCCc2ncc(C(=O)NC(c3ccccc3)c3ccccc3)cc21	0%
SMILES	Pf Dd2 growth
CCN1C(=O)c2ccccc2Sc2ccc(NC(=O)c3ccc(C#N)cc3)cc21	23%
CCc1ccc(C(=O)CC2(O)C(=O)N(Cc3ccc(C)cc3)c3ccccc32)cc1 (stereo not drawn)	-22%
O=S(=O)(c1ccccc1)N(C1CC1)C1CCN(c2ncncn2)CC1	-18%
O=C(C1CCCC1)N1CC(c2nc(CCOCC3CCOCC3)no2)C1	i
Cc1ccc(C)c(NC(=O)CN2C(=O)C(C)(C)c3ccccc32)c1	10%
O=C(N[C@H]1CCN2C(=O)c3cc(/C=C/c4ccc(O)cc4)ccc3NC(=O)[C@H]12)c1cnccn1	-21%
CS(=O)(=O)N1CCCN(C(=O)CCCc2ccccc2)c2ccccc21	3%
COc1ccc(-c2ccc3c(c2)C(=O)N2CC[C@H](NS(=O)(=O)c4cccs4)[C@H]2C(=O)N3)cc1	11µM*
O=C1CCN(Cc2ccncc2)CCCC(c2nc(-c3cccnc3)no2)CCN1 (stereo not drawn)	-15%
COCCN1C(=O)[C@H]2CN(Cc3ccc(OC(F)(F)F)cc3)C[C@H]2C1=O	36%
Cc1ccc2nc(C3CCN(Cc4cccc(-c5ccsc5)c4)CC3)[nH]c(=O)c2c1	7%
C1=C(c2cc(-c3cccc4[nH]ccc34)cn3cncc23)CCOC1	-24%[44.1 µM]
CC(C)CCN(C)Cc1cccn1C	i
COCCNc1ncccc1-c1noc([C@@H]2CCCN2Cc2ccc(C(=O)O)cc2)n1	i
Cc1ncc(CC(=O)N2CCCC(C)(Cc3ccc4c(c3)OCO4)C2)c(=O)[nH]1 (stereo not drawn)	-8%
Cc1ccc(C(=O)c2cn(Cc3ccccc3)c3ccccc3c2=O)cc1	i
Cc1ccc(CN2CCC(CNC(=O)Nc3ccccc3F)CC2)cc1	i
COCC1CN(C(=O)c2cc(Cl)ccc2OC)CC12CCNCC2 (stereo not drawn)	24%
O=C(NC1CCc2nnc(C3CC3)n2CC1)c1ccsc1 (stereo not drawn)	22%
Cc1ccc(Cl)cc1N1CCN(c2nc3ccc(C(=O)c4ccccc4)cc3n3cnnc23)CC1	-4%
COc1ccc(Nc2ncncc2-c2nc(-c3ccccc3)no2)cc1OC	i
Cc1cc(C)cc(-c2ccc(CN3CCCC(c4nc5ccc(F)cc5c(=O)[nH]4)C3)cc2)c1 (stereo not drawn)	10µM*!
Cc1ccc2nc(-c3ccccn3)c(Nc3ccccc3C)n2c1	8.9µM*
COc1ccc(-c2nc(C(C)C)nc3c2CN([S+](=O)([O-])c2cccs2)CC3)cc1	5µM*
COc1ccccc1-c1nc(C(=O)N2CCOCC2)n2ccncc12	2%
SMILES	Pf Dd2 growth
Cc1ccc(-c2noc([C@@H]3Cc4nc[nH]c4CN3CC3CCCCC3)n2)cc1	-13%[44.1 µM]
CCn1c2c(c(=O)n3ncc(C(=O)Nc4ccc(F)cc4Cl)c13)CN(Cc1ccc(OC)cc1)CC2	11µM*
CCOC(=O)C1(Cc2ccc(F)cc2)CCCN(C(=O)c2ccco2)C1 (stereo not drawn)	i
COc1ccc2nc(C[C@@H]3C[C@@H](C(C)C)[C@H](CNC4CCCCC4)C=C3C)[nH]c2c1	2.8µM*
O=C(c1ccccc1F)N1CCC2(CC1)COc1ccccc1CN2	1.1µM*
CC[C@@]1(O)CCN(C(=O)CCn2nc(C)c(C(C)=O)c2C)C[C@H]1O	-4%
O=C([C@@H]1C[C@H](F)CN1C(=O)NCc1ccccc1)N1CCCCC1	9%
Cc1cnc(C(=O)N2CCC(c3noc(-c4ccncc4)n3)C2)cn1 (stereo not drawn)	i[5.79 µM]
CC(C)CCN1C(=O)CC[C@]2(C(=O)NCc3ccncc3)CCCC[C@@H]12	10%
CCSc1ncc(-c2c(-c3ccccc3)ncn2CC[C@@H](C)CO)cn1	-26%
COCCc1noc(CN(C)c2cc(C3CC(O)C3)nc(C)n2)n1 (stereo not drawn)	5%
COc1cccc(N2C(=O)NC(=NC3CCCCC3)C23CCCN(Cc2ccc(N(C)C)cc2)C3)c1 (stereo not drawn)	11µM*
O=C(OCc1ccccc1)N1CCn2ncc(C(=O)N3CCOCC3)c2C1	10%
CC(=O)N1CC2(Cc3ccccc31)CN([S+](=O)([O-])c1cccs1)C2	-17%
O=C1CO[C@H]2CN(Cc3c[nH]c4ccccc34)C[C@H]2N1Cc1ccc(F)cc1	5µM*
CCCn1cnc2c1CN(S(C)(=O)=O)[C@H](C(=O)OC)C2	7%[44.1 µM]
COC(=O)N1CCC(c2nn(-c3ccc(OC)cc3)c(=O)[nH]2)CC1	i
Cc1ccccc1CSc1nc2cc(C(=O)NC3CCCC3)ccc2c(=O)n1Cc1ccccc1	i
O=C(c1c[nH]c2ccccc12)N1CCC2(CC1)CN(c1ccncn1)CC2CO (stereo not drawn)	5.6µM*
CCOC(=O)c1c(C)oc2nc(C)nc(NCCc3ccc(S(N)(=O)=O)cc3)c12	i[5.79 µM]
COCC(=O)NC[C@H]1CCN(Cc2sccc2C)C[C@H]1N(C)C	i
